In PubChem BioAssay:
Active and inactive are the calls of the source.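 The calls were made as follows, unless noted: active = visual image review flags a hit and inhibition of aggregation exceeds 20%; inconclusive = visual hit but inhibition at or below 20%; inactive = no hit on visual image review.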

Legend:
[1] = inhibitors of TNFa-induced NFkB p65 translocation, primary screen, imaging, HUVEC, MLSMR starter and 10KST1 sets (AID 438;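 active = inhibition above 20% together with a positive visual image hit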;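 also: compound added about 3h40 before a 20 min TNFalpha stimulation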;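 as to inhibition: signal is the nuclear over cytoplasmic p65 intensity ratio per well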); details: HUVEC TNFa-induced p65 nuclear translocation; cell count: measured here: nuclei count (cytotoxicity indicator), at 2.08 µM; inhibition: at 2 µM, stronger effect = higher value, 0% TNFa-plus-vehicle, 100% no-TNFa wells
[2] = reduction of polyQ htt aggregates in cells – imaging, exon1htt(103Q)mCFP cells, high-content imaging, primary screen (AID 483); details: exon1htt(103Q)mCFP cell line, aggregate imaging, at 2 µM; inhibition of aggregation: stronger effect = higher value; nuclei count: measured here: cell count, toxicity;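 also: compound exposure lasted 3 days before fixation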;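 as to nuclei count: percent of the per-plate median nuclei count of sample wells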
[3] = endothelial E-selectin expression blockers – imaging, HUVEC, immunofluorescence, MLSMR starter and 10KST1 sets, primary screen (AID 487;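 active = visually confirmed hit in the image check and inhibition above 20%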;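 as to inhibition: signal is fraction of cell area covered by stained E-selectin grains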;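 as to nuclei count: 100% = median nuclei count of all wells on the same plate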); details: HUVEC TNFalpha-induced E-selectin immunofluorescence imaging, at 2 µM; inhibition: stronger effect = higher value; nuclei count: measured here: cell number, toxicity
[4] = molecular target: Voltage-gated potassium channel subunit beta-2 (Rattus norvegicus) (UniProt P62483); experiment: inhibitors of rat Kvbeta2 reductase activity – biochemical, NADPH fluorescence, primary screen (AID 622;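 active = fluorescence slope higher than the sample average by over 3 SD, cut at about -0.22 in these data, passing the limit was not always enough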;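 also: slope of raw intensity against log time taken from 70 to 1610 s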); details: recombinant KvBeta, 4-cyanobenzaldehyde reduction, at 10 µM, stronger effect = higher value
[5] = molecular target: Voltage-gated potassium channel subunit beta-2 (Rattus norvegicus) (UniProt P62483); experiment: enhancers of rat Kvbeta2 NADPH turnover – biochemical, NADPH fluorescence, primary screen (AID 623;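 active = NADPH fluorescence slope more negative than the mean of all samples by about 3 SD, 99.7% confidence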;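 also: fluorescence intensity change per second fitted from 20 to 320 s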); details: Recombinant KvBeta, NADPH fluorescence decrease slope, 10 min; at 10 µM; stronger effect = lower value
[6] = molecular target: Alpha-2C adrenergic receptor (Homo sapiens) (UniProt P18825); experiment: compounds altering alpha2C-coupled GIRK flux – cell-based, HEK293 alpha2C/GIRK1/2, thallium flux, primary screen (AID 624;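 active = fluorescence slope after compound addition differing from the mean of all screened samples at 99.7% confidence, in either direction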;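 also: slope of fluorescence ratio to pre-addition baseline per second over 15 to 24 s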); details: thallium flux BTC fluorescence, at 10 µM, actives lie on both sides
[7] = blockers of RIG-like receptor reporter activation – cell-based, Sendai virus stimulus, luciferase, 10K MLSCN set, TLR/RLR signaling modifier project, primary screen (AID 602276;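 active = inhibition at or above 50% at 10 µM; inactive = inhibition below 50%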;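 also: firefly luciferase from ISG56 promoter only with Renilla not read in this screen; 0% = Sendai virus plus DMSO and 100% = medium plus DMSO without virus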); details: HEK293 RL24 IRF3 luciferase reporter, at 10 µM, stronger effect = higher value
[8] = TLR3 IRF3 reporter activation blockers – cell-based, poly I:C stimulus, luciferase, 10K MLSCN set, primary screen (AID 602277;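 active = inhibition of the reporter signal at or above 50%; inactive = inhibition below 50%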); details: HEK293-TLR3 RL24 IRF3 luciferase reporter, at 10 µM, stronger effect = higher value

Alpha-2C adrenergic receptor (Homo sapiens), sequence (P18825 whole entry, looked up): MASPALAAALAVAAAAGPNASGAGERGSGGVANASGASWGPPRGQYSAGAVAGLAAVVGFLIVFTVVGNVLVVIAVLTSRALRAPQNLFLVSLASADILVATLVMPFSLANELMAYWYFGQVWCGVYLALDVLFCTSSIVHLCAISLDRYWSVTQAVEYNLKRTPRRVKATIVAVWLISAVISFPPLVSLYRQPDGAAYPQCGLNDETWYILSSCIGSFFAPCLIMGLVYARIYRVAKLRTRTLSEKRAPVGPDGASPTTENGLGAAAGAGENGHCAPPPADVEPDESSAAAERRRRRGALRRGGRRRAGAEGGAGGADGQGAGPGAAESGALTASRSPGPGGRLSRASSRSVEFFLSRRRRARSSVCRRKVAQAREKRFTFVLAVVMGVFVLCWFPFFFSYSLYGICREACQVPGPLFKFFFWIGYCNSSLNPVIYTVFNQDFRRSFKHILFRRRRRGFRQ
Voltage-gated potassium channel subunit beta-2 (Rattus norvegicus), sequence (P62483 whole entry, looked up): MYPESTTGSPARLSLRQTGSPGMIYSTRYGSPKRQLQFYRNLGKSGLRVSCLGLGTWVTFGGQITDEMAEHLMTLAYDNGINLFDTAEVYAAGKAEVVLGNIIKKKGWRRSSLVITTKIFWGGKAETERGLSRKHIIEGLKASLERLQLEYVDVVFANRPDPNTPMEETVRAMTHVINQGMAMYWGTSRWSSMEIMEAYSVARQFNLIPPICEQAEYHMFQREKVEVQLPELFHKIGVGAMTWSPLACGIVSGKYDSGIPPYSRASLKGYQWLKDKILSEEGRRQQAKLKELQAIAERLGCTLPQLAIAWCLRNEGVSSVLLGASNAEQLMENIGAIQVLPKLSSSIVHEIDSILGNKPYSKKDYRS

| Structure (SMILES) | cell count [1] | inhibition [1] | inhibition of aggregation [2] | nuclei count [2] [%] | inhibition [3] | nuclei count [3] [%] | fluorescence slope [4] | NADPH fluorescence slope [5] | slope [6] | inhibition [7] | inhibition [8] |
| --- | --- | --- | --- | --- | --- | --- | --- | --- | --- | --- | --- |
| COc1cc(S(=O)(=O)N2CCC(N3CCCCC3)CC2)ccc1-n1cnnn1 | 351 | 6.9% (inactive) | 14.1% (inactive) | 89.1 | -20.4% (inactive) | 102 | -0.593 (inactive) | -7.9e-06 (inactive) | 0.00492 (inactive) | -9.28% (inactive) | 3.24% (inactive) |
| COc1cc(NC(=O)c2cccs2)cc(OC)c1 | 306 | -14.2% (inactive) | 33% (inactive) | 82.6 | -201% (inactive) | 96.7 | -0.337 (inactive) | -4.5e-05 (inactive) | 0.00448 (inactive) | -38.7% (inactive) | -64.2% (inactive) |
| CCOc1ccccc1C(=O)Nc1cc(=O)n(C)c(=O)n1C | 651 | -0.8% (inactive) | 6.8% (inactive) | 95.8 | 31% (inactive) | 98.4 | -0.416 (inactive) | -4.9e-05 (inactive) | 0.00585 (inactive) | 14.8% (inactive) | 39.7% (inactive) |
| O=C(NC1CCCCC1)N(Cc1ccccc1)Cc1ccco1 | 482 | 6.5% (inactive) | 0.2% (inactive) | 90.9 | -214% (inactive) | 128 | -0.4 (inactive) | 6.8e-05 (inactive) | 0.00512 (inactive) | -9.22% (inactive) | 11.3% (inactive) |
| C(=N\c1c(-c2ccccc2)nc2n1CCS2)/c1ccccc1 | 594 | -22.1% (inactive) | -0.7% (inactive) | 86 | 18.8% (inactive) | 43.9 | -0.458 (inactive) | -3.7e-05 (inactive) | 0.00231 (inactive) | 0.61% (inactive) | 10.6% (inactive) |
| O=C(C1CC1)N1CCc2cc(Br)cc(S(=O)(=O)N3CCOCC3)c21 | 300 | 2.2% (inactive) | -4.4% (inactive) | 106 | -22.9% (inactive) | 112 | -0.59 (inactive) | -3.6e-05 (inactive) | 0.00736 (inactive) | 15.4% (inactive) | 24.8% (inactive) |
| CC(=O)c1ccc(NS(=O)(=O)c2ccccc2)cc1 | 554 | -4.8% (inactive) | 0.4% (inactive) | 62.8 | -59.1% (inactive) | 92.5 | -0.467 (inactive) | 3.9e-05 (inactive) | 0.00323 (inactive) | -17.2% (inactive) | 7.05% (inactive) |
| CC1CCCCN1CCNS(=O)(=O)c1ccc2c(c1)oc(=O)n2C (centres undefined) | 248 | 0.3% (inactive) | 4.6% (inactive) | 89.3 | 18.9% (inactive) | 88.9 | -0.424 (inactive) | -6.8e-05 (inactive) | 0.00417 (inactive) | 15.8% (inactive) | 18.5% (inactive) |
| COc1ccccc1-n1c(C)nnc1SCC(=O)Nc1cccc(C(C)=O)c1 | 388 | 4.3% (inactive) | 3.5% (inactive) | 104 | 52.4% (inactive) | 95.1 | -0.355 (inactive) | -8e-06 (inactive) | 0.00484 (inactive) | 17.5% (inactive) | 13.3% (inactive) |
| COc1ccc(N2CCN(C(=O)C(OC(C)=O)c3ccccc3)CC2)cc1 (centres undefined) | 594 | -4.7% (inactive) | -4.8% (inactive) | 92.4 | -2.4% (inactive) | 95.4 | -0.386 (inactive) | 4.8e-05 (inactive) | 0.00658 (inactive) | 11.4% (inactive) | 11.3% (inactive) |
| Cc1occc1C(=O)Nc1nnc(C2CCCCC2)s1 | 356 | 7.6% (inactive) | -8.9% (inactive) | 108 | 14% (inactive) | 106 | -0.526 (inactive) | -1.5e-05 (inactive) | 0.00511 (inactive) | -0.797% (inactive) | -13.3% (inactive) |
| CC1CN(c2nc(-c3ccccc3)nc3ccccc23)CC(C)O1 (centres undefined) | 407 | -6% (inactive) | -1.5% (inactive) | 99.3 | -29.4% (inactive) | 114 | -0.333 (inactive) | -5.3e-05 (inactive) | 0.00612 (inactive) | 12% (inactive) | 22% (inactive) |
| COC(=O)C1=C(C)OC(N)=C(C#N)C1c1c(C)nn(-c2ccccc2)c1Cl (centres undefined) | 798 | 3.8% (inactive) | 12.3% (inactive) | 107 | -33.5% (inactive) | 126 | -0.524 (inactive) | 1e-05 (inactive) | 0.00643 (inactive) | -88.9% (inactive) | -11.8% (inactive) |
| Cn1c(=O)c2c(ncn2CC(=O)OCC(=O)NC2CCCc3ccccc32)n(C)c1=O (centres undefined) | 392 | 2.7% (inactive) | 23.7% (inactive) | 64.6 | -85.1% (inactive) | 112 | -0.616 (inactive) | 2.2e-06 (inactive) | 0.00842 (inactive) | 2.45% (inactive) | 22.5% (inactive) |
